The text below walks through data of PubChem BioAssay (NCATS).

The structures appear in SMILES notation. Inconclusive results are not listed. Values without a mark were called inactive. Active and inactive are the calls of the source. Calls follow the shape of the dose curve; as a rule, active = well fitted cell-killing curve with a large enough effect; inconclusive = small, poorly fitted or top-dose-only effect, or effect the other way; inactive = no such curve, though single readings can be large or run the other way.
Potency is read from the fitted curve at half-maximal effect.

A short description of the first test: Quantitative High-Throughput drug screen in 47 multiple myeloma cell lines against the NCATS MIPE library collection: JIM1_ECACC cell viability assay (AID 1918964). To be noted: JIM1 myeloma viability, CellTiter-Glo ATP luminescence, 48 h; series mostly up to 45.8 µM; viability (% of DMSO): at the top concentration. The gist of the method: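 Viability readout: CellTiter-Glo luminescence following 5 min room-temperature incubation with reagent. Prior exposure: 48 h, 37C, humidified 5% CO2, 500 cells per well.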
A general note: Cellular ATP, detected with luciferase, serves as a proxy for viable cell number.
As to `C[C@@H]1CC[C@@]2(OC1)O[C@H]1C[C@H]3[C@@H]4CC=C5C[C@@H](O[C@@H]6O[C@H](CO)[C@@H](O[C@@H]7O[C@@H](C)[C@H](O)[C@@H](O)[C@@H]7O)[C@H](O)[C@@H]6O[C@@H]6O[C@@H](C)[C@H](O)[C@@H](O)[C@@H]6O)CC[C@]5(C)[C@@H]4CC[C@]3(C)[C@@H]1[C@H]2C`, the Potency is 2.35 µM (active).
Still for that read-out and setting: then `Cc1c(C(=O)Nc2cccc(C(F)(F)F)c2)cc(-c2ccccc2)n1CCCN1CCOCC1`, with 6.62 µM (active).
Turning to `COc1cc2cc(c1Cl)N(C)C(=O)C[C@H](OC(=O)C(C)C)[C@]1(C)O[C@H]1[C@H](C)[C@@H]1C[C@@](O)(NC(=O)O1)[C@H](OC)C=CC=C(C)C2`, the “viability (% of DMSO)” value was 20.8%.
On the same count and under the same terms, under `O=S(=O)(CC1CS1)c1ccc(Oc2ccccc2)cc1` (centres undefined) stands 145%; under `CCCC[N+]1(C)[C@H]2CC(OC(=O)[C@H](CO)c3ccccc3)C[C@H]1[C@H]1O[C@H]12` (some centres undefined), 72.5%.
For `O=c1[nH]c2ccc(Cl)cc2c(N[C@@H]2CN3CCC2CC3)c1-c1nc2ccccc2[nH]1`, the Potency is 0.0418 µM (active).
Same read-out and setting: under `CCN1CCN(C(=O)Cc2ccc(Nc3ncc(F)c(Nc4ccc(C(=O)Nc5ccccc5Cl)cc4)n3)cc2)CC1` stands 2.09 µM (active); under `NC1=NC(=O)N2CC12` (centres undefined), 13.2 µM (active).
Consider `CC(C)[C@]12O[C@@H]1[C@@H]1O[C@]13[C@]1(O[C@H]1C[C@@H]1C4=C(CC[C@@]13C)C(=O)OC4)[C@H]2O`, for which the “viability (% of DMSO)” value is 5.64%.
Same read-out and setting: then `CC(N[C@H]1C[C@H]1c1ccccc1)c1ccc2c(c1)OCCO2` (some centres undefined), with 79.8%.
Turning to `CCCCCC[C@H]1C(=O)O[C@H](C)[C@H](NC(=O)c2cccc(NC=O)c2O)C(=O)O[C@@H](C)[C@@H]1OC(=O)CC(C)C`, the Potency is 0.372 µM (active).
The same measure, in the same setting: under `CC(C)(O)C=CC(=O)[C@](C)(O)[C@H]1[C@H](O)C[C@]2(C)[C@@H]3CC=C4[C@@H](C=C(O)C(=O)C4(C)C)[C@]3(C)C(=O)C[C@@]12C` stands 0.0148 µM (active).

A further test can be described thus: Quantitative High-Throughput drug screen in 47 multiple myeloma cell lines against the NCATS MIPE library collection: INA6_PLB cell viability assay (AID 1918965; also: nearly all actives have a fitted effect of over 55% in size). To be noted: INA6 myeloma viability, CellTiter-Glo ATP luminescence, 48 h; series mostly up to 45.8 µM; viability (% of control): at the top concentration. An outline of the steps:
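Myeloma cells (500 per well) were exposed to MIPE 4.0 compounds by pin transfer and incubated 48 hours at 37C, 5% CO2. Viability was read as ATP by CellTiter-Glo luminescence, normalised to DMSO (100%) and media-only (0%) wells.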
As for `c1ccc2c(CN3CCNCC3)cccc2c1`, the “viability (% of control)” value is 116%.
For the compound `CCNC(=O)C[C@@H]1N=C(c2ccc(Cl)cc2)c2cc(OC)ccc2-n2c(C)nnc21`, the Potency was 0.132 µM (active).
Turning to `CCc1c(C(=O)C(N)=O)c2c(OCC(=O)O)cccc2n1Cc1ccccc1`, the “viability (% of control)” value is 156%.
`CCOC(=O)c1cncn1[C@H](C)c1ccccc1`: the “viability (% of control)” value was 142%.
With `COc1ccc(C(=O)c2c(C)n(CCN3CCOCC3)c3cc(I)ccc23)cc1`, the Potency was 8.33 µM (active).
The same measure, in the same setting: then `CC1=C(O)C(=O)C=C2C1=CC=C1[C@@]2(C)CC[C@@]2(C)[C@@H]3C[C@](C)(C(=O)O)CC[C@]3(C)CC[C@]12C`, with 0.743 µM (active).
Still for that read-out and setting: then `COc1ccc2c(c1)CN(C)CC2c1ccc(Cl)c(Cl)c1` (centres undefined), with 23.5 µM (active); and `CC[C@@]1(O)C(=O)OCc2c1cc1n(c2=O)Cc2cc3ccccc3nc2-1`, with 0.0209 µM (active); and `CC[C@@H]1[C@@H](C)O[C@@](O)([C@@H](C)[C@H](O)[C@H](C)[C@H]2OC(=O)C=CC=C[C@@H](C)[C@@H]([C@@H](C)[C@@H](O)[C@H](C)[C@@]3(O)C[C@H](O[C@H]4C[C@H](O)[C@H](O)[C@H](C)O4)[C@H](CC)[C@@H](C)O3)OC(=O)C=CC=C[C@@H]2C)C[C@H]1O[C@H]1C[C@H](O)[C@H](O)[C@H](C)O1`, with 1.05 µM (active).
On the same count and under the same terms, then `COc1ccc2c(c[n+](C)c3c4cc5c(cc4ccc23)OCO5)c1OC`, with 8.33 µM (active).
For the compound `Cc1c(C(=O)Nc2cccc(C(F)(F)F)c2)cc(-c2ccccc2)n1CCCN1CCOCC1`, the Potency was 16.6 µM (active).
For the compound `COc1cc2cc(c1Cl)N(C)C(=O)C[C@H](OC(=O)C(C)C)[C@]1(C)O[C@H]1[C@H](C)[C@@H]1C[C@@](O)(NC(=O)O1)[C@H](OC)C=CC=C(C)C2`, the “viability (% of control)” value was 7.95%.
With `O=S(=O)(CC1CS1)c1ccc(Oc2ccccc2)cc1` (centres undefined), the Potency was 14.8 µM (active).
Still for that read-out and setting: then `CCCC[N+]1(C)[C@H]2CC(OC(=O)[C@H](CO)c3ccccc3)C[C@H]1[C@H]1O[C@H]12` (some centres undefined), with 2.35 µM (active); and `O=c1[nH]c2ccc(Cl)cc2c(N[C@@H]2CN3CCC2CC3)c1-c1nc2ccccc2[nH]1`, with 0.0332 µM (active); and `CCN1CCN(C(=O)Cc2ccc(Nc3ncc(F)c(Nc4ccc(C(=O)Nc5ccccc5Cl)cc4)n3)cc2)CC1`, with 0.935 µM (active).
With `NC1=NC(=O)N2CC12` (centres undefined), the Potency is 18.7 µM (active).
As for `CC(C)N(CCNC(=O)CN1CCCC1=O)C(C)C`, the “viability (% of control)” value was 160%.
The same measure, in the same setting: under `CC(C)[C@]12O[C@@H]1[C@@H]1O[C@]13[C@]1(O[C@H]1C[C@@H]1C4=C(CC[C@@]13C)C(=O)OC4)[C@H]2O` stands 1.77%; under `CC(N[C@H]1C[C@H]1c1ccccc1)c1ccc2c(c1)OCCO2` (some centres undefined), 141%.
Regarding `CCCCCC[C@H]1C(=O)O[C@H](C)[C@H](NC(=O)c2cccc(NC=O)c2O)C(=O)O[C@@H](C)[C@@H]1OC(=O)CC(C)C`, the Potency was 0.0833 µM (active).
Same read-out and setting: then `CC(C)(O)C=CC(=O)[C@](C)(O)[C@H]1[C@H](O)C[C@]2(C)[C@@H]3CC=C4[C@@H](C=C(O)C(=O)C4(C)C)[C@]3(C)C(=O)C[C@@]12C`, with 0.0148 µM (active).
